Bioassay records: PubChem BioAssay, National Center for Advancing Translational Sciences (NCATS)
Most compounds without a hit are left out; they make up all but 7.4% or so of the library.
ELG1 genotoxic – genotoxicity induction in ELG1-luciferase HEK293T cells. HEK293T ELG1-luciferase reporter, luminescence, 16 h. Potency, µM (titrated, usually from 46 µM), inactives show at the top dose activity change, positive = activation, usual class: activators. 330,000 tested, 1.3% active; further: % of control where 0% means no effect; nearly all actives have a fitted effect of over 60% in size
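DMSO vehicle served as control against compound-treated ELG1-luciferase HEK293T cells; exposure lasted 16 hr at 37 °C and 5% CO2, followed by ONE-Glo luminescence detection after 30 min.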
SMN2 splice up – enhancers of SMN2 splice variant expression; HEK293 SMN2-luciferase splicing reporter, luminescence, 30-36 h; Potency, µM (top dose mostly 46.1 µM), inactives show at the top dose activity change, positive = activation, hits mostly activators; 210,000 tested, 2.8% active; further: % of control where 0% means no effect; nearly all actives have a fitted effect of over 55% in size
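qHTS luciferase splicing reporter: luminescence rises when SMN2 exon 7 is included in transfected HEK293 cells. Compound exposure lasted 30-36 h at 37C, with 4.5 mM final sodium butyrate as control, followed by a ONE-Glo read.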
NPC1 promoter act – activates the NPC1 promoter; Huh7 NPC1 promoter luciferase reporter, 24 h; Potency, µM (top dose mostly 9.22 µM), inactives show top-dose activation, actives largely listed as activators; 320,000 tested, 2.4% active; further: % of control where 0% means no effect; nearly all actives have a fitted effect of over 60% in size
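In 1536-well qHTS, Huh7 cells harboring an NPC1 promoter–luciferase construct received compound for 24 h; activation was quantified by luminescence following luciferase reagent addition.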
KinaseGlo FLuc – blocks Kinase-Glo luciferase, a counter-screen artifact; 200,000 tested, 0.28% active; Potency, µM (doses to about 38.3 µM), for the others: top-dose activity change, negative = inhibition, usual class: inhibitors; Q27757; Kinase-Glo luciferase, ATP luminescence, 8 min; further: on the % scale 0 is the no-effect control and ±100 the full control effect; nearly all actives have a fitted effect of over 60% in size
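Kinase-Glo luciferase light output from ATP and luciferin was measured with 10 uM ATP, within the enzyme's linear range. Buffer: 50 mM imidazole pH 7.2, 50 mM KCl, 7 mM MgCl2, 0.01% Tween 20, 0.05% BSA; luminescence read after 8 min at ambient temperature.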
FLuc counter – counter-screen for miR-21 project: firefly luciferase inhibitors or activators. P08659. purified FLuc, Km substrates, luminescence inhibition. Potency, µM (series often up to 57.5 µM), for inactives: at the top dose activity change, negative = inhibition, most hits filed as inhibitors. 360,000 tested, 6.9% active;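 further: plate controls were vehicle for no effect and reference inhibitor for full effect; nearly all actives have a fitted effect of over 55% in size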
Target sequence (P08659 whole entry, looked up): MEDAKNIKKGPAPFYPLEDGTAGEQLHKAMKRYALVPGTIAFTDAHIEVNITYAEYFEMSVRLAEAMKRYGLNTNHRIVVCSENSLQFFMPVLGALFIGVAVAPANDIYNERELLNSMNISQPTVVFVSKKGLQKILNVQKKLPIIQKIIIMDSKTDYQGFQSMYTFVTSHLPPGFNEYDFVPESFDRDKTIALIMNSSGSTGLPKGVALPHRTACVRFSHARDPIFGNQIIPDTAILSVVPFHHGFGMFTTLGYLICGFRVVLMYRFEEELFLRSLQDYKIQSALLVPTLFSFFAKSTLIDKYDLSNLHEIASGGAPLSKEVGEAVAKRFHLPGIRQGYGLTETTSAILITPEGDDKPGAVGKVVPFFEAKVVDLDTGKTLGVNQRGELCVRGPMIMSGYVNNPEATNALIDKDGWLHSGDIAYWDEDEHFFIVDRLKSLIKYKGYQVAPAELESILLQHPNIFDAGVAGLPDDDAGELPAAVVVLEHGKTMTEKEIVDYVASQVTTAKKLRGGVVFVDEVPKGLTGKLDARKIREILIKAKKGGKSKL
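Biochemical qHTS of compounds, final roughly 60 µM downward over six points, against 10 nM purified firefly luciferase using Km concentrations of substrates (10 uM D-luciferin, 10 uM ATP) in Tris acetate pH 7.5 buffer; luminescence output.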
Rab9 prom act – activators of Rab9 promoter; 320,000 tested, 2.8% active; Huh7 Rab9 promoter-luciferase reporter, luminescence, 24 h; Potency, µM (doses to about 9.22 µM), for the others: top-dose activation, negative = inhibition, hits mostly activators; further: % of control where 0% means no effect; nearly all actives have a fitted effect of over 60% in size
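Luminescence read-out: Huh7 cells stably expressing Rab9-luciferase, treated 24 h with compound at 37 °C, then lysed with luciferase reagent for 10 min at ambient before reading.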
* marks the source's active call; other numbers are inactive results; ? = inconclusive; · = no result shown; [ ] = dose if it differs, or a comment. The call rests on the fitted dose curve; in most records, active means well fitted curve in the direction sought with a large enough effect; inconclusive means small, poorly fitted or top-dose-only effect, or another doubt; inactive means no such curve, though single readings can be large; an effect the other way counts as inactive or inconclusive. Potency means the concentration at half of the fitted maximal effect.

SMILES | ELG1 genotoxic | SMN2 splice up | NPC1 promoter act | KinaseGlo FLuc | FLuc counter | Rab9 prom act
CCCCNN | · | -8%[9.22 µM] | · | -2%[7.66 µM] | · | ·
CCn1c(C)csc1=NC(=O)c1ccccc1O | ? | -9% | 2.8µM* | -14% | 13µM* | 2.8µM*
COc1ccc(-n2cc(-c3ccccc3)nc2SCC(=O)Nc2ccccc2C)cc1 | · | · | · | · | 4% | ·
COc1cc(C)ccc1OCCOc1c(C)cccc1Cl | 14% | -11% | 17% | -5% | 27µM* | ?
N#Cc1ccccc1S(=O)(=O)N1CCCC(c2nc3c(nnn3Cc3cccc(Cl)c3)c(=O)[nH]2)C1 (stereo not given) | · | -8% | · | · | -18% | ·
COc1ccc(C2=NN(S(C)(=O)=O)C(c3cccs3)C2)cc1OC (stereo not given) | 16% | · | ? | 4% | 17µM* | ?
C=CCNC(=O)c1ccccc1NC(=O)COc1ccccc1 | -6% | -10% | 0% | 3% | 0% | -3%
Cc1ccc(NC(=O)Cn2ncn3c(cc4ccccc43)c2=O)cc1C | · | -22% | · | · | -9% | ·
COc1cccc(NC(=O)Nc2cccs2)c1 | 2% | ? | 19% | -8% | 24µM* | ?
Cc1nnc(CN(C)C(=O)c2cc(COc3ccc(F)cc3Cl)on2)o1 | ? | · | 2.5µM* | · | 12µM* | 2.8µM*
CC1CCN(C(=O)c2cc(-c3ccc(Br)cc3)on2)CC1 | · | -1% | · | · | 4.8µM* | ·
O=C(CCc1ccccc1)c1ccc2c(c1)OCCCO2 | 4.1µM* | ? | 3.2µM* | -4% | 4.3µM* | 0.63µM*
CCCOc1ccc(C2c3c(-c4ccccc4O)n[nH]c3C(=O)N2CCCOCC)cc1OCC (stereo not given) | · | -14% | · | · | -10% | ·
Cc1cc(C)c2oc(-c3cccc(NC(=O)c4ccco4)c3)nc2c1 | · | 5% | · | · | 2.7µM* | ·
CC1(OC(=O)c2cnc3ccccc3n2)C(=O)C=C2C=C3CCCN3C=C2C1=O (stereo not given) | · | -1%[9.22 µM] | · | -11%[7.66 µM] | · | ·
CCCSc1ccc2nc(-c3ccccc3)cn2c1 | ? | · | 0.71µM* | 10µM* | 0.085µM* | 0.45µM*
c1cnc2c(SCc3ccc(-c4nnco4)cc3)cccc2c1 | 6% | -1% | ? | -9% | 24µM* | ?
O=C(O)c1ccc(N/N=C/c2ccc3c(c2)OCO3)cc1 | ? | · | -38% | 4µM* | 0.095µM* | -59%
O=C(N/N=C/c1c[nH]c2ccccc12)c1ccccc1Cl | 0% | · | 5% | · | ? | -2%[1.84 µM]
CCOc1ccc(NC(=O)Cn2c(=O)n(CCC(=O)NCCc3ccccc3)c(=O)c3ccccc32)cc1 | · | -6% | · | · | 3% | ·
C=CC[C@@H]1[C@H](O)CC[C@@]2(C)[C@H]1CC[C@@H]1[C@@H]2CC[C@]2(C)C([C@H](C)CCCC(C)C)CC[C@@H]12 (stereo not given in full) | · | -12% | · | · | · | ·
O=C(NCC(c1cccnc1)N1CCN(Cc2ccccc2)CC1)C(=O)Nc1cccc(F)c1 (stereo not given) | · | · | · | · | -11% | ·
COc1cccc(C(=O)O/N=C(\N)c2ccncc2)c1 | ? | 12% | ? | -24% | 1.3µM* | -1%
Cc1cccc(C)c1NC(=O)/C(C#N)=C/c1ccc(-c2ccc(C(=O)O)cc2)o1 | ? | · | 0.63µM* | · | 12µM* | 2.5µM*
O=c1[nH]ncc(N/N=C\c2ccncc2)c1Cl | ? | ? | 1% | 0% | -1% | -5%
SMILES | ELG1 genotoxic | SMN2 splice up | NPC1 promoter act | KinaseGlo FLuc | FLuc counter | Rab9 prom act
CCOc1ccccc1OCCCC(=O)Nc1nc2ccccc2[nH]1 | 6% | -4% | 8% | 3% | -1% | 5%
COc1ccc(NC(=O)c2c(Cl)nc3ccccn23)cc1 | ? | ? | 30% | -2% | ? | 3.2µM*
O=C(CCCn1c(=O)c2sccc2n(Cc2c(F)cccc2Cl)c1=O)NCc1ccccc1 | · | 21% | · | · | 1% | ·
Cc1ccccc1CNC(=O)C1CCCCN1S(=O)(=O)c1ccc(F)cc1 (stereo not given) | · | · | · | · | 3% | ·
CC1CCN(C(=O)c2ccc3c(c2)N(Cc2ccccc2F)C(=O)c2ccccc2S3(=O)=O)CC1 | · | -1% | · | · | 5% | ·
FC(F)Oc1ccc(N=C2SCC3CCCCN23)cc1 (stereo not given) | ? | · | 2µM* | · | 12µM* | 3.5µM*
CCN(CC)C(=O)COC(=O)c1cc(-c2ccco2)nc2ccccc12 | -1% | 6% | 1% | -5% | ? | 10%
O=C(Nc1ccc2c(c1)OCO2)c1n[nH]c(=O)c2ccccc12 | ? | · | 2.8µM* | · | ? | 3.5µM*
Cc1ccccc1N=Nc1ccc(O)c2ncccc12 | 12µM* | -103% | -12% | -1% | -8% | -28%
O=C(O)c1ccc(N/N=C/c2ccc3nccnc3c2)cc1 | ? | · | -32% | · | 0.38µM* | -38%
CC(C)OC(=O)CSc1nnc(-c2ccc(Cl)cc2Cl)o1 | -3% | 18% | 6% | -1% | 11µM* | -1%
O=C(NC(=O)c1ccccc1O)c1ccc2c(c1)CCO2 | ? | · | 1.4µM* | · | 1.2µM* | ?
O=C(Nc1ccc(N2CCN(c3ncccc3C(F)(F)F)CC2)nc1)c1cccs1 | -23% | · | -6% | · | ? | -16%
Cc1ccnc(N2CCCC(C(=O)Nc3ccc(C)c(C)c3)C2)n1 (stereo not given) | -18% | · | 3% | · | 1% | -1%
CCc1ccc(-c2cc(C(=O)Nc3ccc(S(=O)(=O)NC(C)=O)cc3)c3ccccc3n2)cc1 | 9% | 4% | ? | -2% | 0.54µM* | 28%
NC(=O)NC(=O)[C@H]1CCCC[C@@H]1C(=O)O | · | -15%[9.22 µM] | · | -1%[7.66 µM] | · | ·
CCn1c(SCC(=O)Nc2ccc(C(C)=O)cc2)nc2ccccc21 | 16µM* | ? | ? | 2% | ? | ?
Cc1ccc2oc(-c3cccc(NC(=O)c4cccc5c(Br)cccc45)c3)nc2c1 | · | -3% | · | · | -17% | ·
CCC(=O)Nc1cccc(NC(=S)NC(=O)c2cccc(C)c2)c1 | ? | 11µM* | 3.2µM* | 1% | ? | 1.6µM*
CCOC(=O)CSc1nc2ccc(NC(=O)CSc3nnnn3Cc3ccccc3)cc2s1 | 2% | 2% | 2% | 8% | 3% | -3%
CC(C)(C)c1ccc(C(=O)NCCCNC(=O)c2ccccn2)cc1 | 1% | · | -5% | · | 17µM* | -3%
COc1ccc(-c2cc(C(=O)NCC3CCCO3)c3ccccc3n2)cc1 (stereo not given) | -6% | 7% | 14% | -5% | 12µM* | 17%
CC(Sc1nnc(NC2CCCCC2)s1)C(=O)Nc1ccc2c(c1)C(=O)c1ccccc1C2=O (stereo not given) | 4% | 10µM* | ? | 0% | ? | ?
Cc1ccc(-c2nnc(NC3CCCC3)s2)cc1 | ? | · | 0.63µM* | · | 3µM* | 0.5µM*
